# According to PubChem BioAssay AID2685 (National Center for Advancing Translational Sciences (NCATS), 2010):
# Out of some 320,000 compounds screened, about 2,100 (0.66%) were called active. Another 53% or so got no clear call; they are omitted. Calls come from the whole dose curve; as a rule, active = well fitted inhibition curve with a large enough effect in the signal ratio, with a control signal flat (not every such curve was filed as active); inconclusive = small, poorly fitted or top-dose-only effect, or effect the other way, or a change in a side signal; inactive = flat fitted curve, though single readings scatter; the % refers to the signal ratio. What follows is part of a selection rich in actives, with near analogues and random picks from the rest.
# Test: qHTS Assay for Lipid Storage Modulators in Drosophila S3 Cells;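 for cell number change: cells counted by Cell Tracker Red CMTPX staining in the red channel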
# Details: BODIPY lipid droplet fluorescence, 18-24 h, cells fed with added oleic acid; cell number change: measured here: cell count max response; series mostly up to 46.1 µM
# How it was run: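 Drosophila S3 cells loaded with oleic acid (400 uM, as added) and compounds at several concentrations; lipid droplets imaged by 488-nm laser-scanning cytometry, 500–530 nm intensity and object ratio to cell channel. Percent activity normalized to 20 uM Triacsin C.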
# Potency is the fitted concentration of half-maximal effect.
SMILES,Potency,cell number change [%],outcome
COC(=O)C(NC(=O)c1ccccc1Cl)(Nc1ncc(S(=O)(=O)c2ccc([N+](=O)[O-])cc2)s1)C(F)(F)F (stereo not given),20.6 µM (active),9.68,
CCOC(=O)C1=C(C)OC(N)=C(C#N)C1c1cccc(C)c1 (stereo not given),inactive,26.4,
CC1CC(Nc2ccccc2)=CC(=O)O1 (stereo not given),inactive,,
O=C(Nc1ccccc1C(=O)OC1CCOC1=O)c1ccco1 (stereo not given),inactive,2.86,
COc1ccccc1NS(=O)(=O)c1ccc2c(c1)CCN2C(=O)CCC(=O)O,inactive,0.926,
CC(=O)N1CCc2c(sc(NC(=O)Cc3ccc(F)cc3)c2C#N)C1,inactive,7.34,
CCOC(=O)C(NC(C)=O)(Nc1cccc(F)c1)C(F)(F)F (stereo not given),4.11 µM (active),-1.43,
CCOc1ccc(CCNC(=O)Cn2cccc2C(=O)c2ccccc2)cc1OCC,16.4 µM (active),-22.9,
Cc1ccc(SC(C)C(=O)Nc2c(C)n(C)n(-c3ccccc3)c2=O)cc1 (stereo not given),inactive,,
Cc1cccc(C(=O)Nc2ccc(C)c(OC(=O)c3cccc(C)c3)c2)c1,inactive,-20.4,
Cc1cc(F)c(F)c(C(=O)N2C(C)CCCC2C)c1Cl (stereo not given),inactive,0.056,
O=C1c2cccc3cccc(c23)C(=O)N1Nc1ccccc1,inactive,13.9,
COc1ccccc1NC(=O)C(C)OC(=O)CCCN=C1NS(=O)(=O)c2ccccc21 (stereo not given),inactive,,
Clc1ccc(OCc2nc(-c3ccncc3)no2)c(Cl)c1,inactive,,
CC(=O)Nc1ccc(S(=O)(=O)NC(C)c2nc(-c3ccccc3)no2)cc1 (stereo not given),inactive,16.2,
CCOCCCNC(=O)c1c(-c2ccccc2)noc1C,20.6 µM (active),-15.4,
COc1ccc2[nH]c(=O)c(CN(C(=O)C3CCCO3)c3ccc(C)cc3)cc2c1 (stereo not given),inactive,-16.8,
O=C(Cc1ccccc1)NN1C(=O)C2C3C=CC([C@@H]2C1=O)C31CC1 (stereo not given in full),inactive,-3.77,
COc1ccccc1CNC(=O)C(c1ccccc1)c1ccccc1,inactive,13.6,
O=C(c1c(F)cccc1F)N1CCCC1,inactive,7.6,
COc1ccccc1OCCC(=O)Nc1cccc(S(=O)(=O)N2CCCCC2)c1,inactive,9.54,
CC1(C)CCC(C)(C)NC(=S)N1,inactive,-5.67,
CC(=O)NC12CC3CC(C1)CC(C(=O)Nc1nc4ccc(F)cc4s1)(C3)C2,inactive,-27.9,
COc1ccccc1NC(=O)c1ccc(NC(=O)CSc2ncn[nH]2)cc1,inactive,-3.32,

SMILES,Potency,cell number change [%],outcome
Cc1ccc(C(=O)Nc2ncc([N+](=O)[O-])s2)cc1,23.1 µM (active),-15.4,
O=C(NC1CCCN(CCc2ccccc2)C1)C1CCCC1 (stereo not given),inactive,8.14,
Cc1cc(=O)oc2c(C)c(OCC(=O)NCCCN3CCCC3=O)ccc12,inactive,-21.7,
Cc1cc(C)n(CC(O)CN2C(=O)NC(C)(C)C2=O)n1 (stereo not given),inactive,7.08,
COc1ccc(NC(=O)C2CCCN2C(=O)NCc2ccccc2)cc1OC (stereo not given),inactive,1.64,
Cc1ccc(-n2c(C)cc(C(=O)CN3CCOCC3)c2C)cc1C,inactive,-2.77,
O=C(CCN1C(=O)C2C3C=CC(C3)C2C1=O)NC1CCCCC1 (stereo not given),inactive,,
CCOc1ccccc1C(=O)Nc1ccc(S(=O)(=O)Nc2nccc(C)n2)cc1,inactive,-4.06,
O=C(CCCO)c1ccc2c(c1)OCCO2,18.4 µM (active),-5.61,
Cn1c(=O)[nH]c(=O)c2c1nc(SCCN1CCCCC1)n2Cc1ccccc1,inactive,,
CCCn1c(-c2ccc(OC)cc2)nc2c(=O)n(C)c(=O)[nH]c21,29.1 µM (active),11.6,
CCC(CC)c1nnc(NC(=O)CN2C(=O)NC3(CCCC3)C2=O)s1,,9,inactive [at 0.369 µM]
Cn1c(CNC(=O)c2ccc3c(c2)OCO3)nnc1SCC(=O)Nc1ccccc1F,inactive,3.42,
COc1ccccc1/C=c1\sc2nc(-c3ccccc3OC)nn2c1=O,inactive,-6.9,
Cc1ccc(OCc2nnc(SCC(=O)NC3CCCCC3)n2C)cc1,inactive,20.5,
FC(F)(F)c1cccc(NC(=S)NC2CCCC2)c1,18.4 µM (active),-29.3,
NC(=O)c1c(NC(=O)c2ccc(F)cc2)sc2c1CCC2,4.61 µM (active),5.61,
CN=C1SC(CC(=O)Nc2ccc(F)cc2F)C(=O)N1/N=C/c1ccc(OC(F)F)c(OC)c1 (stereo not given),inactive,8.82,
Nc1ccc2c(c1)C/C(=C/c1ccco1)C2=O,inactive,,
Fc1cccc(COc2ccccc2CNc2ccccc2)c1,inactive,-10,
O=C(O)c1cc(-c2ccccc2)n[nH]1,inactive,-6.51,
O=C(O)COc1c(-c2ccccc2)oc2ccccc2c1=O,23.1 µM (active),10.5,
CN(C)S(=O)(=O)c1cc(NC(=O)COC(=O)CCc2ccccc2)ccc1Cl,inactive,11.3,
COc1ccc(CCNC(=O)CSc2ccc(-c3ccccc3)nn2)cc1,inactive,2.87,

SMILES,Potency,cell number change [%],outcome
Cc1ccc(Nc2cc(C)nc(-c3ccccc3)n2)cc1,inactive,,
CC(C)n1nc(C(=O)Nc2cccc(S(=O)(=O)NCc3ccco3)c2)c2ccccc2c1=O,inactive,-6.04,
CCOC(=O)N1CCN(C(=O)CSc2ccc(Cl)cc2)CC1,2.59 µM (active),4.78,
CCOC(=O)[C@@H]1[C@H]2COc3ccccc3[C@@H]2N2C(=O)N(c3ccc(F)cc3)C(=O)[C@@]12C,inactive,-1.5,
CN(C(=O)COc1ccccc1)C1CCS(=O)(=O)C1 (stereo not given),inactive,-15.6,
CC(C)CCNC(=O)C(C)N(Cc1ccc(F)cc1)C(=O)c1ccc(CN2CCOCC2)o1 (stereo not given),inactive,-9.3,
O=C(NCCO)c1cccc(Cl)c1,25.9 µM (active),-4.89,
CC(C)=CC(=O)O[C@@H]1Cc2cc3ccc(=O)oc3cc2OC1(C)C,inactive,-1.68,
COc1ccc(NC(=O)c2ccc(C(=O)Nc3ccc(OC)cc3OC)cc2)c(OC)c1,inactive,1.2,
COc1ccc(CCNC(=O)Cn2cccc2C(=O)c2ccccc2)cc1OC,25.9 µM (active),-21.4,
Cc1c(C(=O)NCc2ccc(F)cc2)oc2ccc(S(=O)(=O)N3CCOCC3)cc12,inactive,-3.6,
O=C(Nc1ccc(Cl)cc1)C1CCC(=O)N1Cc1ccccc1Cl (stereo not given),inactive,-16.5,
CCOC(=O)C1CCN(C(=O)c2ccc(N3CCCC3=O)cc2)CC1,inactive,2.94,
COc1nc2ccccc2nc1CCC(=O)O,inactive,-4.36,
Cc1ccc(C(=O)NCc2cccnc2)o1,inactive,-7.92,
CCCCCNC(=O)c1cccnc1SCC(=O)Nc1ccccc1OC,inactive,-0.809,
Cc1cccc(NC(=O)CNC(=O)COc2ccc(C(=O)c3ccc(F)cc3)cc2)c1C,inactive,8.34,
O=C(CCS(=O)(=O)c1ccc(F)cc1)Nc1nc(-c2ccncc2)cs1,inactive,-16.7,
Cc1ccc(NC(=O)c2ccc(Cl)c(NC(=O)c3cccs3)c2)cc1,25.9 µM (active),17.6,
COc1ccc(NC(=O)C2CCCN2C(=O)NCc2ccccc2)c(OC)c1 (stereo not given),inactive,-2.72,
CC(=O)Nc1cccc(NC(=O)c2cccc(OCc3ccccc3)c2)c1,inactive,-0.179,
O=C(O)c1cc2[nH]c3c(c2cc1Cl)CCCC3,4.11 µM (active),-7.3,
CC(C)Nc1nc(SC(C)C(=O)Nc2ccccc2)nc(N(C)C)n1 (stereo not given),8.2 µM (active),-27.6,
COc1ccccc1NC(=O)C1=C(C)Nc2nc(-c3ccccc3)nn2C1c1ccccn1 (stereo not given),inactive,,

SMILES,Potency,cell number change [%],outcome
Cc1ccc(C2=NNC(C(O)C(O)C(O)C(C)O)S2)cc1 (stereo not given),inactive,,
COc1ccc(-c2nc(SCC(=O)NC3CCCCC3)n[nH]2)cc1,inactive,-21.7,
COc1cccc(/C=N/NC(N)=S)c1OS(=O)(=O)c1ccccc1,inactive,-16.4,
Cc1ccn(CC(=O)N2CCCC(N3CCN(c4cccc(Cl)c4)CC3)C2)n1 (stereo not given),inactive,14.6,
COC(=O)CCCCCN1C(=O)NC(c2ccccc2)C(C(=O)OCc2ccccc2)=C1C (stereo not given),inactive,10,
COCCNc1nnc(Cc2ccc(Cl)cc2)c(=O)[nH]1,inactive,-0.278,
Oc1c(N=Nc2ccc(F)cc2)ccc2ccccc12,4.11 µM (active),-26.4,
Cc1ccc(S(=O)(=O)NC(C(=O)N2CCOCCOCCOCCOCC2)C(C)C)cc1 (stereo not given),inactive,-9.21,
COC(=O)c1ccccc1NC(=O)COC(=O)CO/N=C(\C)c1ccc2c(c1)OCO2,inactive,-2.37,
Cc1c(C(=O)O/N=C(\N)c2ccccn2)cccc1[N+](=O)[O-],inactive,7.58,
CC1(C)CC2CC(C)(CN2C(=O)COC(=O)c2ccc(Cl)c(N)c2)C1 (stereo not given),inactive,7.11,
COc1ccc(-c2n[nH]c(=S)n2N)c(OC)c1,inactive,-28.8,
CC(=O)c1cccc(N(CC(=O)NC2CCCCC2)C(=O)CNC(=O)c2cccs2)c1,inactive,16.1,
COc1c(Br)cc(Br)cc1C(=O)O,20.6 µM (active),-14.5,
Cc1cccc(NC(=O)CCS(=O)(=O)c2ccccc2)n1,inactive,3.85,
COCc1nnc(NS(=O)(=O)c2ccc(F)cc2)s1,inactive,-4.6,
N=c1c(C(=O)NCC2CCCO2)cc2c(=O)n3ccccc3nc2n1C1CCCCC1 (stereo not given),inactive,-7.39,
O=C(Cn1nnc(-c2ccc(OCc3ccccc3F)cc2)n1)N1CCOCC1,inactive,-16.4,
COc1cccc(NC(=S)N2CCN(C)CC2)c1,inactive,-7.43,
C/C(=N\NC(=O)CCC(=O)Nc1ccc(C)c(C)c1)C1CC1,6.51 µM (active),18.1,
Cc1ccnc(NC(=O)/C=C/c2cccs2)c1,inactive,-3.66,
O=C(Nc1nc(-c2ccc(Cl)cc2)cs1)C1=COCCO1,9.2 µM (active),-17.4,
O=C(CSc1ncnc2c1nnn2Cc1ccccc1)NC1CCCCC1,inactive,-19.4,
